The results in this text go back to PubChem BioAssay (NCATS).

The structures appear in SMILES notation. Where “and” joins values, the source holds several entries; their conditions need not be identical. Equal values may be shown once. A number with no mark means an inactive call. Inconclusive results are not listed. Calls of active or inactive are those of the source. Unless noted, the call rests on the fitted dose curve; in most records, active means well fitted curve in the direction sought with a large enough effect; inconclusive means small, poorly fitted or top-dose-only effect, or another doubt; inactive means no such curve, though single readings can be large; an effect the other way counts as inactive or inconclusive.

A short description of assay [1]: Cell Viability - BJ (AID 421; calls by dose curve;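 further: potency means the concentration at half of the fitted maximal effect; cells exposed to compound for 40 hours at 37 °C before readout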). The following applies: BJ fibroblast viability, qHTS. The procedure, abridged: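 Quantitative HTS: ATP depletion in BJ cells after 40 hr compound exposure in complete culture medium, detected with CellTiter-Glo; AC50 from standard Hill fits.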
(In qHTS, concentration-response curves come from the screen itself.)

Assay [2] is described as follows: Cell Viability - Jurkat (AID 426;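 active means dose-dependent loss of cell ATP signal giving a full or clear fitted curve, ranked by lower potency value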; further: potency means the concentration at half of the fitted maximal effect). The following applies: qHTS. The gist of the method:
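Jurkat (clone E6-1, human T-cell leukemia) cells, 5000/well in complete medium, were exposed to compound for 40 hr at 37 °C. Viability was read as intracellular ATP by CellTiter-Glo luminescence; AC50 came from Hill fits of concentration-response data.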

Assay [3] can be described thus: Cell Viability - Hek293 (AID 427;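 active means compounds whose dose-response curve shows a full or clear partial loss of cell viability, called from curve shape rather than a numeric limit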;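 further: potency means the concentration at half of the fitted maximal effect; cells exposed to compound for 40 hours at 37 °C before reading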). The following applies: qHTS. The gist of the method:
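AC50 values derive from Hill-modelled concentration-response of ATP-based luminescence, normalized between DMSO-only and 100 uM tamoxifen controls. Cells were exposed in complete culture medium for 40 hr at 37 °C before detection.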

Assay [4] is described as follows: Cell Viability - HepG2 (AID 433; calls by dose curve;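 further: potency means the concentration at half of the fitted maximal effect; potency for ATP loss meaning cytotoxicity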). The note with it: qHTS. The gist of the method: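 Cytotoxicity is scored as loss of intracellular ATP in HepG2 cells exposed to compounds for 40 h. Concentration-response curves, normalized to DMSO and 100 uM tamoxifen, give AC50 values.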
Assay [5] can be described thus: Cell Viability - SK-N-SH (AID 435; calls by dose curve;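 further: potency means the concentration at half of the fitted maximal effect; compound exposure lasted 40 h at 37 °C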). The note with it: SK-N-SH neuroblastoma cell viability qHTS. The procedure, abridged: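 Cells seeded at 1500 per well and incubated 5 hr at 37 °C. Compound added, then 40 hr at 37 °C. CellTiter-Glo added, 20 min at room temperature, luminescence read.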
The nature of assay [6]: Cell Viability - N2a (AID 540).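 Further: plate controls were DMSO alone for no effect and tamoxifen control for full effect; nearly all actives have a fitted effect of over 45% in size.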 The note with it: N2a mouse neuroblastoma cell viability; activity change, negative = cytotoxicity: at 92.2 µM (top of the series). The gist of the method: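 Mouse neuroblastoma N2a cells (1500/well) were preincubated 5 hr at 37 °C, then exposed to compounds for 40 hr at 37 °C in complete medium. Viability was read as intracellular ATP by CellTiter-Glo luminescence; AC50 from Hill fits.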

The nature of assay [7]: Cell Viability - HUV-EC-C (AID 542). Further: on the % scale 0 is the no-effect control and ±100 the full control effect; nearly all actives have a fitted effect of over 35% in size. The following applies: HUV-EC-C endothelial cell viability, qHTS; series mostly up to 92.2 µM. The procedure, abridged: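 HUV-EC-C normal human vascular endothelial cells, 1000 cells/well, pre-incubated 5 hr at 37 °C, then exposed to compounds for 40 hr at 37 °C in complete medium. Viability measured as intracellular ATP by CellTiter-Glo luminescence; AC50 from Hill fits.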

The nature of assay [8]: Cell Viability - H-4-II-E (AID 543). Further: on the % scale 0 is the no-effect control and ±100 the full control effect; nearly all actives have a fitted effect of over 35% in size. The note with it: H-4-II-E rat hepatoma viability; series mostly up to 92.2 µM. The gist of the method: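 Rat hepatoma H-4-II-E cells (1500/well) were plated, incubated 5 hr at 37 °C, then exposed to compounds for 40 hr at 37 °C. Cellular ATP was read by CellTiter-Glo luminescence; AC50 came from Hill-equation fits of concentration-response data.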

Assay [9] can be described thus: Cell Viability - SH-SY5Y (AID 544). Further: nearly all actives have a fitted effect of over 55% in size. Further: potency means the concentration at half of the fitted maximal effect. The following applies: SH-SY5Y neuroblastoma cell viability; series mostly up to 92.2 µM. The gist of the method: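 Human neuroblastoma SH-SY5Y cells (1500/well) in complete medium were exposed to compounds for 40 hr at 37 °C; intracellular ATP was then quantified by CellTiter-Glo luminescence after 20 min at room temperature. AC50 came from Hill-equation concentration-response fits.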

Assay [10] is described as follows: Cell Viability - Renal Proximal Tubule (AID 545). Further: nearly all actives have a fitted effect of over 40% in size. The following applies: renal proximal tubule cells viability; series mostly up to 91.7 µM. The gist of the method: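 Cytotoxicity is scored as a concentration-dependent drop in cellular ATP in primary rat renal proximal tubule cells exposed for 40 hr. AC50 derives from Hill modelling.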
Assay [11] is described as follows: Cell Viability - Mesenchymal (AID 546).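 Further: cells exposed to compound for 40 hours before reading.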 The note with it: mesenchymal cells viability, qHTS; series mostly up to 91.7 µM. The procedure, abridged: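 AC50 values reflect the drop in intracellular ATP in a human kidney mesenchymal line derived from normal glomeruli. Treatment lasts 40 hr at 37 °C in complete medium, and the signal comes from CellTiter-Glo luminescence.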

Assay [12] is described as follows: Cellular Toxicity (caspase-3) HepG2 (AID 654).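 Further: cells exposed to compound for 16 hours before reading; 0% = DMSO alone and 100% = caspase signal from 100 µM tamoxifen.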 The following applies: HepG2 caspase-3 activation, luminescence, 0% = DMSO only, 100% = tamoxifen; series mostly up to 92.2 µM. The procedure, abridged:
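HepG2 cells (1500/well) in complete medium were treated with compounds for 16 hr at 37 °C. Caspase-3/7 activity was then read as luminescence from peptide-aminoluciferin cleavage. AC50 came from Hill fits, normalized to DMSO and 100 uM tamoxifen.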

The target in assay [13] is Glucocorticoid receptor (Homo sapiens) (UniProt P04150). The experiment in a line: GR-GFP Redistribution (AID 450;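 active means compounds whose dose series gives a full or clear partial fitted curve of increased nuclear translocation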; further: potency means the concentration at half of the fitted maximal effect). The following applies: U2OS GR-GFP nuclear translocation, laser cytometry, 2 h.
Glucocorticoid receptor (Homo sapiens), sequence (P04150 whole entry, looked up, the tested form may be a part): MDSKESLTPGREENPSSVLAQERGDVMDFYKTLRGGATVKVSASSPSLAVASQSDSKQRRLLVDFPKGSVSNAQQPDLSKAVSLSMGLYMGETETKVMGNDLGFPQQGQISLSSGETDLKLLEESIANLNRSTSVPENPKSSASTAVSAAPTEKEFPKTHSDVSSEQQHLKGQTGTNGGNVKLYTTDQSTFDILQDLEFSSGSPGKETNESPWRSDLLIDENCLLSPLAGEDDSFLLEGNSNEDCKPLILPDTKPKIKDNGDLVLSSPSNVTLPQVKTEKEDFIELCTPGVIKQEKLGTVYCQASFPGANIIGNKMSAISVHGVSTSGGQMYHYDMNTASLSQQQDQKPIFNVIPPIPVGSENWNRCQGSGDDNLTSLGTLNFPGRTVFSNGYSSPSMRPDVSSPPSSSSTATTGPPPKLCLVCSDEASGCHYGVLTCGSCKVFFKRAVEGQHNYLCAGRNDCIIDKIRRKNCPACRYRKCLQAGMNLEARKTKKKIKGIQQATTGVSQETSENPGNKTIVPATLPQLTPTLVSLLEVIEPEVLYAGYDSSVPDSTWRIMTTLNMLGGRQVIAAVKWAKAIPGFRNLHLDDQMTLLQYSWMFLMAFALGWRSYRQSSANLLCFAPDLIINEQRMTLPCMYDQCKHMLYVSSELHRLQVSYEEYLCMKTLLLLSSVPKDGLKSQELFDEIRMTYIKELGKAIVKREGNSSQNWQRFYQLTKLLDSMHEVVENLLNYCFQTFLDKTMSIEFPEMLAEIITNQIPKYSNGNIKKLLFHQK
The target is the same in assay [14]. The assay is described as follows: GR-EFC Redistribution (AID 451; calls by dose curve; further: potency means the concentration at half of the fitted maximal effect). The note with it: CHO-K1 GR-EFC translocation, beta-gal luminescence, 2 h. The gist of the method: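 Translocation of GR-ED fusion to nuclear EA restores b-gal, read by luminescence after 1 h room-temperature detection. Engineered CHO-K1 biosensor cells, 1,000/well, exposed 2 h at 37 C to titrations up to 46 uM final.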

Assay [15] addresses Mitogen-activated protein kinase 10 (Mus musculus) (UniProt Q61831). The experiment in a line: JNK3 AlphaScreen Assay (AID 530; active means well fitted curve in either direction with a large enough effect, not every such curve was filed as active;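 further: kinase came from lysate of stimulated human HepG2 cells; signal reports phosphorylation of biotinylated GST-cJun 1-79 at Ser73 with 10 µM ATP; on the % scale 0 is the no-effect control and ±100 the full control effect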). The note with it: JNK3 lysate, c-Jun phosphorylation; series mostly up to 57.1 µM. The gist of the method:
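Room-temperature AlphaScreen kinase assay; pre-activated HepG2 lysate as JNK3 source, biotin-GST-cJun(1-79) substrate, 10 uM ATP, compound 15 min preincubation.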
On the technique in general: Alpha assays give light when donor and acceptor beads are brought close together.

The target of assay [16] is 3',5'-cyclic-AMP phosphodiesterase 4B (Homo sapiens) (UniProt Q07343). The assay is described as follows: qHTS Assay for Inhibitors of PDE-IV (AID 607; active means well fitted activation curve with a large enough effect in the main read-out, with a control signal flat, not every such curve was filed as active; further: potency means the concentration at half of the fitted maximal effect). The note with it: HEK293 ACTOne CNG channel cells, membrane potential fluorescence; series mostly up to 22.9 µM. The procedure, abridged:
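Live HEK293 cells with a modified cyclic nucleotide-gated (CNG) channel report intracellular cAMP via membrane-potential dye fluorescence (ex 535/em 590 nm). Endogenous PDE-IV was targeted. Compounds were tested at up to 22.9 uM final; RO 20-1724 100 uM served as control.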

Assay [17] can be described thus: Cell Viability - NIH 3T3 (AID 541).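 Further: plate controls were DMSO alone for no effect and tamoxifen positive control for full effect; nearly all actives have a fitted effect of over 25% in size.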 The note with it: NIH 3T3 cell viability, qHTS; series mostly up to 92.2 µM. The procedure, abridged: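 NIH 3T3 mouse embryo fibroblasts (1000 cells/well) were plated in complete medium and treated with compound for 40 hr at 37 °C. Viability was read as intracellular ATP by CellTiter-Glo luminescence; AC50 values came from Hill-equation fits of concentration-response data.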

The nature of assay [18]: NFAT Signaling Pathway (AID 444; active means well fitted curve in either direction with a large enough effect, not every such curve was filed as active;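 further: carbachol stimulus at about its EC50 of 1 µM final; on the % scale 0 is the no-effect control and ±100 the full control effect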). The note with it: Jurkat NFAT-bla M1, carbachol, beta-lactamase ratio, 5 h. The procedure, abridged:
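Read-out: CCF4 FRET ratio (460 nm/530 nm) after 1 h RT dye loading, used for %activity and AC50 from titration series. Cells: Jurkat NFAT-β-lactamase/M1 line, treated with compound plus 1 uM carbachol for 5 h, 37 °C.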

Assay [19] is described as follows: Stat Signaling Pathway (AID 446; active means well fitted curve in either direction with a large enough effect, not every such curve was filed as active;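 further: ME-180 cervical cancer cells given 40 pM IL-6 alongside compound; SIE-controlled beta-lactamase reporter measured as 460/530 nm FRET emission ratio; on the % scale 0 is the no-effect control and ±100 the full control effect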). The note with it: ME-180 (cervical carcinoma) SIE beta-lactamase reporter, IL-6 stimulated, 5 h. The gist of the method:
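IL-6/STAT signaling read in ME-180 cells via an SIE beta-lactamase reporter. Stimulus was 40 pM IL-6 (its AC50) for 5 hrs, so both activation and inhibition register.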

3',5'-cyclic-AMP phosphodiesterase 4B (Homo sapiens), sequence (Q07343 whole entry, looked up): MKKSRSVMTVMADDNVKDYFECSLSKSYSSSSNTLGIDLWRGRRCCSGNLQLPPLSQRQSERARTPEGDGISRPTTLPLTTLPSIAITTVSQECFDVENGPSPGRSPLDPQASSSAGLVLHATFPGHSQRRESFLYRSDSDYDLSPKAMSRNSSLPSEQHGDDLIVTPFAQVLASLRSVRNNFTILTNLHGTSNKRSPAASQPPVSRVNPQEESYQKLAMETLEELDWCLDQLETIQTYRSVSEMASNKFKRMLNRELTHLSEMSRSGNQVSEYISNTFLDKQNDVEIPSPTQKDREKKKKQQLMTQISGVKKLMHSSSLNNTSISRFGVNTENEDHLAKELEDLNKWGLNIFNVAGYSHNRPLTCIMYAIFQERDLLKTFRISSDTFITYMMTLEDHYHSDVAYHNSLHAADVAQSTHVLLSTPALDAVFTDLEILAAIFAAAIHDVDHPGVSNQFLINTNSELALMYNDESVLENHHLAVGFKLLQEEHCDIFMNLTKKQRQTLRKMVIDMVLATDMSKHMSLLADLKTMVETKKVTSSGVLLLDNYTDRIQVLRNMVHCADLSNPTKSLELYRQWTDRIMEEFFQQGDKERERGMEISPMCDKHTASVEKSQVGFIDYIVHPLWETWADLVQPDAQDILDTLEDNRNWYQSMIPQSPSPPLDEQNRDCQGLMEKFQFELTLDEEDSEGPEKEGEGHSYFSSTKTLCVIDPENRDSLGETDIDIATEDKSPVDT

As to `O=S(=O)(c1ccc(Cl)cc1)c1ccc(Cl)cc1`, the Potency in [1], in assay [2], in [3], in assay [4] and in assay [5] was greater than 92 µM each time. Besides, in assay [6], the activity change, negative = cytotoxicity was -29.1%. In addition, the Potency result in assay [7], in assay [8], in assay [9], in assay [10] and in assay [11] was “inactive” each time. In addition, the compound was called inactive in assay [12].

`C[C@@H]1O[C@H](C[N+](C)(C)C)C[C@H]1O`: the Potency was greater than 46 µM in assay [13], greater than 46 µM in assay [14] and 3.16 µM (active) in assay [16]. Moreover, in [15], the result was inactive.

In the case of `Cc1cc(O)ccc1Cl`, the Potency in assay [1], in assay [2], in assay [3], in [4] and in [5] was greater than 92 µM each time. Besides, the activity change, negative = cytotoxicity in assay [6] is -7.18%. Moreover, the Potency result in assay [17], in [7], in assay [8], in [9], in [10] and in assay [11] was “inactive” throughout. Also, in assay [12], the compound was classed as inactive.

On to `C[C@@H](N)Cc1cnc[nH]1`, for which the Potency in [13] and in assay [14] was greater than 46 µM in each case. Moreover, in assay [15], the compound was classed as inactive. In addition, the Potency result in assay [16] is “inactive”.

Regarding `CC[C@@H]1C(=O)OC[C@@H]1Cc1cncn1C`, the activity change, negative = inhibition in assay [18] (at 17.2 µM (top of the series)) is 75.4% [activator] (active). For the same compound, the activity, negative = inhibition in assay [19] (at 17.2 µM (top of the series)) was 1.99% and 5.87%.

With `c1ccc(CCCN2CCN(CCOC(c3ccccc3)c3ccccc3)CC2)cc1`, in [18] (at 38 µM (top of the series)), the activity change, negative = inhibition is -82.7% (active). Further, the activity, negative = inhibition in [19] (at 38 µM (top of the series)) was -17.9%. The Potency in assay [13] and in assay [14] was greater than 46 µM in each case. In addition, the Potency entry in [16] was “inactive”.

As to `CCOC(=O)c1cncn1[C@H](C)c1ccccc1`, the Potency in [13] and in assay [14] was greater than 46 µM throughout. Besides, in assay [16], the Potency entry was “inactive”.

Consider `CCOP(=O)(NC(C)C)Oc1ccc(SC)c(C)c1` (configuration not stated), for which the Potency in [1] was greater than 92 µM; in [2] it was greater than 92 µM; in [4], greater than 92 µM; in assay [5], greater than 92 µM; in assay [9], 12.6 µM (active). Also, the call in assay [15] and in [12] was inactive. Moreover, the activity change, negative = cytotoxicity in [6] was -29.1%. Moreover, the Potency entry in assay [7], in assay [8], in assay [10] and in assay [11] was “inactive” each time.

Turning to `NC(=NCCC[C@H](N)C(=O)O)N[N+](=O)[O-]`, the Potency in assay [13] is greater than 46 µM; in assay [14] it was greater than 20.6 µM.

With `CN[C@@H]1C[C@@H](c2ccc(Cl)c(Cl)c2)c2ccccc21`, the activity change, negative = inhibition in [18] (at 38 µM (top of the series)) was -14.3%. Besides, the Potency in [13] and in [14] was greater than 46 µM in each case. Also, the Potency entry in assay [16] is “inactive”.

Consider `CCCN1CCO[C@@H]2c3cc(O)ccc3OC[C@H]21`, for which, in [18] (at 38 µM (top of the series)), the activity change, negative = inhibition is 8.87% and 8.95%. Besides, in assay [19] (at 38 µM (top of the series)), the activity, negative = inhibition was 12% and -17.6%. Also, the Potency in [13] and in assay [14] was greater than 46 µM in each case. In addition, the outcome in assay [15] was inactive. For the same compound, the Potency result in [16] is “inactive”.
